The source of these data is publication PMC12820563, “FoxP3 forms a head-to-head dimer in vivo and stabilizes its multimerization on adjacent microsatellites”.

Over roughly 16,000 sequences, “rpm ratio (pull-down/input)” has its median near 0.5; the highest 2% begin near 5.5. The sample holds the highest values, similar sequences and a random draw of the others, so the mix is not that of the screen.

This assay addresses T1, MBP-FoxP3dN (Mus musculus, UniProt Q99JB6 188-423).
T1 sequence: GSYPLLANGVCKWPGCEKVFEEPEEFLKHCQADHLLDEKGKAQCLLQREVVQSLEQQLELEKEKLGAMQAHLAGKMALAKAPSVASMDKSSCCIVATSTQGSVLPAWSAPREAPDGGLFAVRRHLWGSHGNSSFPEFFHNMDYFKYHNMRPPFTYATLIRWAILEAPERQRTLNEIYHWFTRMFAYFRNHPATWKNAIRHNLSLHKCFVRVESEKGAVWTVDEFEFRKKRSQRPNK
Briefly: PD-seq (MBP pull-down with sequencing); 20 mM Tris-HCl pH 7.5, 100 mM NaCl, 1.5 mM MgCl2, 0.4 uM protein, 0.1 uM dsDNA library, 30 min, room temperature, amylose pull-down; high values mean tight binding. Conditions: protein: recombinant; tags: His6-MBP; chain copies: 2; dsDNA, one strand shown. The procedure, abridged: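 Binding is the reads-per-million enrichment of pull-down relative to input, pooled across replicates. For this, 0.4 µM His6-MBP-tagged mouse FoxP3 or FoxP1 fragment lacking the N-terminus, made in E. coli, was incubated with 0.1 µM Klenow-filled double-stranded degenerate DNA library for 30 min at room temperature in Tris pH 7.5 buffer with NaCl and MgCl2. Complexes bound to amylose resin were washed three times before proteinase K released the DNA for PCR barcoding and Illumina sequencing.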
For the sequence “GATGATTGTTCTCCCAGCTGATGAATTAGCCACTTCGAGTAAACAAATTTTCCTAATCTTTCTGTTCAAGCGCCATCTAC”, the binding signal is 1.09 RPM ratio (pull-down/input).
As to “GATGATTGTTCTCCCAGCTGATGAATTTGCAGCTTCGAGTAAACAAATTTTCCTAATCTTTCTGTTCAAGCGCCATCTAC”, the binding signal is 1.22 RPM ratio (pull-down/input).
“GATGATTGTTCTCCCAGCTGATGAATTTGTTCTCTCGAGTAAACAAATTTTCCTAATCTTTCTGTTCAAGCGCCATCTAC”: the binding signal was 2.14 RPM ratio (pull-down/input).
For “GATGATTGTTCTCCCAGCTGATGAATTTTGTTGTTCGAGTAAACAAATTTTCCTAATCTTTCTGTTCAAGCGCCATCTAC”, the binding signal was 8.13 RPM ratio (pull-down/input).
Then “GATGATTGTTCTCCCAGCTGATGAATTACGCCTCTCGAGTAAACAAATTTTCCTAATCTTTCTGTTCAAGCGCCATCTAC”, with 5.99 RPM ratio (pull-down/input); and “GATGATTGTTCTCCCAGCTGATGAATTATTTCATTCGAGTAAACAAATTTTCCTAATCTTTCTGTTCAAGCGCCATCTAC”, with 0.381 RPM ratio (pull-down/input).
Turning to “GATGATTGTTCTCCCAGCTGATGAATTTGATTGATCGAGTAAACAAATTTTCCTAATCTTTCTGTTCAAGCGCCATCTAC”, the binding signal is 2.23 RPM ratio (pull-down/input).
For “GATGATTGTTCTCCCAGCTGATGAATTTTGCCATTCGAGTAAACAAATTTTCCTAATCTTTCTGTTCAAGCGCCATCTAC”, the binding signal is 5.66 RPM ratio (pull-down/input).
Consider “GATGATTGTTCTCCCAGCTGATGAATTGCATGTGTCGAGTAAACAAATTTTCCTAATCTTTCTGTTCAAGCGCCATCTAC”, for which the binding signal was 2.29 RPM ratio (pull-down/input).
As for “GATGATTGTTCTCCCAGCTGATGAATTCAACACCTCGAGTAAACAAATTTTCCTAATCTTTCTGTTCAAGCGCCATCTAC”, the binding signal was 0.553 RPM ratio (pull-down/input).
In the case of “GATGATTGTTCTCCCAGCTGATGAATTCGTCCGTTCGAGTAAACAAATTTTCCTAATCTTTCTGTTCAAGCGCCATCTAC”, the binding signal was 0.459 RPM ratio (pull-down/input).
On to “GATGATTGTTCTCCCAGCTGATGAATTAGCCCATTCGAGTAAACAAATTTTCCTAATCTTTCTGTTCAAGCGCCATCTAC”, for which the binding signal is 0.4 RPM ratio (pull-down/input).
“GATGATTGTTCTCCCAGCTGATGAATTCGCCGCATCGAGTAAACAAATTTTCCTAATCTTTCTGTTCAAGCGCCATCTAC”: the binding signal was 0.966 RPM ratio (pull-down/input).
With “GATGATTGTTCTCCCAGCTGATGAATTCAGCTCATCGAGTAAACAAATTTTCCTAATCTTTCTGTTCAAGCGCCATCTAC”, the binding signal is 0.381 RPM ratio (pull-down/input).
With “GATGATTGTTCTCCCAGCTGATGAATTGTTCGACTCGAGTAAACAAATTTTCCTAATCTTTCTGTTCAAGCGCCATCTAC”, the binding signal was 0.414 RPM ratio (pull-down/input).
With “GATGATTGTTCTCCCAGCTGATGAATTGACGTAGTCGAGTAAACAAATTTTCCTAATCTTTCTGTTCAAGCGCCATCTAC” the figure was 0.381 RPM ratio (pull-down/input); with “GATGATTGTTCTCCCAGCTGATGAATTGTGCCATTCGAGTAAACAAATTTTCCTAATCTTTCTGTTCAAGCGCCATCTAC”, 6.37 RPM ratio (pull-down/input); with “GATGATTGTTCTCCCAGCTGATGAATTATCAGCCTCGAGTAAACAAATTTTCCTAATCTTTCTGTTCAAGCGCCATCTAC”, 0.468 RPM ratio (pull-down/input).
On to “GATGATTGTTCTCCCAGCTGATGAATTGCATGATTCGAGTAAACAAATTTTCCTAATCTTTCTGTTCAAGCGCCATCTAC”, for which the binding signal was 1.35 RPM ratio (pull-down/input).
In the case of “GATGATTGTTCTCCCAGCTGATGAATTGTATACATCGAGTAAACAAATTTTCCTAATCTTTCTGTTCAAGCGCCATCTAC”, the binding signal is 5.87 RPM ratio (pull-down/input).
As to “GATGATTGTTCTCCCAGCTGATGAATTGATGTGTTCGAGTAAACAAATTTTCCTAATCTTTCTGTTCAAGCGCCATCTAC”, the binding signal is 1.66 RPM ratio (pull-down/input).
“GATGATTGTTCTCCCAGCTGATGAATTCTTAGCCTCGAGTAAACAAATTTTCCTAATCTTTCTGTTCAAGCGCCATCTAC”: the binding signal is 0.373 RPM ratio (pull-down/input).
Then “GATGATTGTTCTCCCAGCTGATGAATTTTTGTAGTCGAGTAAACAAATTTTCCTAATCTTTCTGTTCAAGCGCCATCTAC”, with 0.53 RPM ratio (pull-down/input).
As to “GATGATTGTTCTCCCAGCTGATGAATTCTTTGATTCGAGTAAACAAATTTTCCTAATCTTTCTGTTCAAGCGCCATCTAC”, the binding signal is 0.276 RPM ratio (pull-down/input).
Consider “GATGATTGTTCTCCCAGCTGATGAATTCTTGACCTCGAGTAAACAAATTTTCCTAATCTTTCTGTTCAAGCGCCATCTAC”, for which the binding signal is 0.216 RPM ratio (pull-down/input).
For the sequence “GATGATTGTTCTCCCAGCTGATGAATTTTGCATTTCGAGTAAACAAATTTTCCTAATCTTTCTGTTCAAGCGCCATCTAC”, the binding signal is 6.44 RPM ratio (pull-down/input).
“GATGATTGTTCTCCCAGCTGATGAATTGTTGTTCTCGAGTAAACAAATTTTCCTAATCTTTCTGTTCAAGCGCCATCTAC”: the binding signal is 7.17 RPM ratio (pull-down/input).
“GATGATTGTTCTCCCAGCTGATGAATTCCTGTTTTCGAGTAAACAAATTTTCCTAATCTTTCTGTTCAAGCGCCATCTAC”: the binding signal was 0.929 RPM ratio (pull-down/input).
For the sequence “GATGATTGTTCTCCCAGCTGATGAATTCTTCGATTCGAGTAAACAAATTTTCCTAATCTTTCTGTTCAAGCGCCATCTAC”, the binding signal was 0.253 RPM ratio (pull-down/input).
On to “GATGATTGTTCTCCCAGCTGATGAATTTCTATTGTCGAGTAAACAAATTTTCCTAATCTTTCTGTTCAAGCGCCATCTAC”, for which the binding signal was 0.631 RPM ratio (pull-down/input).
Consider “GATGATTGTTCTCCCAGCTGATGAATTGGTCCACTCGAGTAAACAAATTTTCCTAATCTTTCTGTTCAAGCGCCATCTAC”, for which the binding signal was 0.387 RPM ratio (pull-down/input).
